An excerpt weighted towards active compounds, which were near 3.9% of everything screened.
VDR inh – Inhibitors of the vitamin D receptor (VDR): qHTS; VDR-SRC2-3 peptide fluorescence polarization, 2 h; Potency, µM, for the others: max response, negative = inhibition, actives largely listed as inhibitors; hit rate 0.93% among 400,000; also: % is scaled to controls: 0 for no effect and ±100 for the full control effect
Target sequence (P11473 whole entry, looked up): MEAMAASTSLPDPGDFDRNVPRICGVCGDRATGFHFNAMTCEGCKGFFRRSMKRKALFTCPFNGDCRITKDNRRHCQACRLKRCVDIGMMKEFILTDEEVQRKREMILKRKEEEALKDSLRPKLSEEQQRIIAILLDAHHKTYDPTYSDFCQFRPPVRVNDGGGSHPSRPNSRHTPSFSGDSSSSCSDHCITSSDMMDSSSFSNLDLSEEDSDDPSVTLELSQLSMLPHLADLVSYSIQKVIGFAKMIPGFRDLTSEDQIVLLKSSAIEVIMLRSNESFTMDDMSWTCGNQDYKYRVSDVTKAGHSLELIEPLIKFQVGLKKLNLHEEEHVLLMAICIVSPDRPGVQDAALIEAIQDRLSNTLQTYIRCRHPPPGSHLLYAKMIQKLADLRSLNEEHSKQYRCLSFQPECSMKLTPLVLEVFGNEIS
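FP read-out; VDR + SRC2-3 coactivator peptide; 23 nl compound by pintool; 2 h RT incubation; reagents held at 4 deg C, protected from light.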
PLK1 PBD inh – qHTS for Inhibitors of PLK1-PDB (polo-like kinase 1 - polo-box domain): Primary Screen. hit rate 2.8% among 360,000. Potency, µM, for inactives: max response, negative = inhibition, usual class: inhibitors. Plk1 PBD binding of FITC phosphopeptide, fluorescence polarization; also: series mostly up to about 57 µM; % is scaled to controls: 0 for no effect and ±100 for the full control effect; nearly all actives have a fitted effect of over 65% in size
BRCA1 expr up – qHTS Assay to Identify Small Molecule Activators of BRCA1 Expression; MCF7-BRCA1-FFLuc reporter, luminescence, 48 h; response scale: scaled: vehicle 0%, 10 µM genistein 100%; Potency, µM (titrated, usually from 46.1 µM), for the others: at the highest dose activation, hits mostly activators; hit rate 1.1% among 380,000; also: nearly all actives have a fitted effect of over 80% in size
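MCF7-BRCA1-FFLuc, 2000 cells/well; 2 h attach, 37 °C/5% CO2; compound 48 h; luciferase substrate 15 min; luminescence end-point. Norm. to genistein 10 microM max activation and DMSO; concentration-response curves fitted.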
Tb PFK inh – qHTS Assay to Find Inhibitors of T. brucei phosphofructokinase; ATP-dependent 6-phosphofructokinase (Trypanosoma brucei brucei), O15648; T. brucei PFK, ADP-Glo luminescence; Potency, µM (series often up to 57.5 µM), for the others: top-dose activity, negative = inhibition, hits mostly inhibitors; hit rate 0.17% among 330,000; AID 485367, 2010;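 also: 0% = uninhibited 1x PFK enzyme wells and -100% = no-enzyme wells; nearly all actives have a fitted effect of over 60% in size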
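Compounds were pin-transferred as a titration series up to 57 uM into substrate buffer (0.5 mM F6P, 0.1 mM ATP, pH 8.0), then 1.25 nM PFK was added and reactions ran 45 min before ADP-Glo detection.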
Active calls of the source: *; ? = inconclusive; · = no result shown; ! = not active in a repeat. Calls follow the shape of the dose curve; as a rule, active = well fitted curve in the direction sought with a large enough effect; inconclusive = small, poorly fitted or top-dose-only effect, or another doubt; inactive = no such curve, though single readings can be large; an effect the other way counts as inactive or inconclusive. Potency is read from the fitted curve at half-maximal effect.

SMILES | VDR inh | PLK1 PBD inh | BRCA1 expr up | Tb PFK inh
COc1ccc(C(=O)CC(Nc2ccc([N+](=O)[O-])cc2)c2ccc(OC)cc2)cc1 (stereo not given) | -14% | -3% | -26% | -2%
O=C(Nc1ccc2c(c1)OCCO2)c1cccc(S(=O)(=O)N2CCOCC2)c1 | -21% | -4% | 10µM* | 1%
CCOC(=O)c1ccc(-c2nnc(-c3ccc(Cl)cc3Cl)o2)cc1 | -1% | -7% | 0.89µM* | -1%
COc1cc(/C=C2/SC(=S)N(CC(=O)O)C2=O)ccc1OC(=O)c1cccs1 | ? | 24µM* | 23% | 1%
Cc1ccc(O)c2ncccc12 | -8% | · | · | ·
COc1ccc(OC)c(NC(=O)c2cccc3c2C(=O)N(C2CCCCC2)C3)c1 | 22µM*! | 7% | -6% | -10%
CN(C)c1ccc(S(=O)(=O)NCC(=O)NCc2ccccc2)cc1[N+](=O)[O-] | ? | 12µM* | -13% | -5%
Cc1ccc(NC(=S)NNC(=S)NCc2ccccc2)cc1 | 50µM* | 30µM* | -2% | 1%
O=C1CN(CCN2CC(=O)NC(=O)C2)CC(=O)N1 | · | · | 8% | ·
Cc1ccccc1CN1CCc2c(OCC(=O)N3CCCCC3)cccc2C1=O | -30% | 30µM* | -13% | 2%
N#CCCn1cc(C(=O)Nc2ccc(C(=O)O)cc2)c(-c2cccs2)n1 | ? | 6µM* | 9% | 0%
CCOc1ccc(NC(=O)[C@@H](c2ccccc2)N2Cc3ccccc3C2=O)cc1 | -15% | · | 8% | ·
S=C(NCCc1c[nH]c2ccccc12)NC1CCCC1 | 2% | -2% | 18% | 3%
COC1(NC(=O)c2ccccc2)C(C)=CC(=O)C=C1C | 3% | -27% | -14% | -2%
COc1ccc(Cc2nnc(NC(=O)CSc3ccc(Cl)cc3)s2)cc1OC | · | · | · | 1%
Cc1ccc(S(=O)(=O)CCSc2cccc(C(=O)Nc3ccccc3C(=O)O)c2)cc1 | 79µM* | 1.7µM* | 11% | 0%
COc1ccc(NC(=O)Nc2ccc3[nH]ccc3c2)cc1 | -7% | -1% | 3.2µM* | ·
O=C(Nc1ccccc1-c1cn2c(CN3CCNCC3)csc2n1)c1cnc2ccccc2n1 | · | · | -69% | ·
O=C(c1nc2ccc(Cl)cn2c1CN1CCC[C@H]1CO)N1CCc2ccccc2C1 | · | ? | -22% | ·
Cc1ccc(C=C2C(=O)c3ccccc3C2=O)s1 | 22% | 17µM* | 0% | -20%
CCc1nc2ccc(C(=O)N3CCCC(C(N)=O)C3)cn2c1N(C=O)CC (stereo not given) | · | -6% | 13% | ·
CCc1ccc(N2CC(C)Cn3c2nc2c3c(=O)n(CC(=O)O)c(=O)n2C)cc1 (stereo not given) | 5% | · | 8% | ·
NC(=O)c1ccccc1NC(=S)NC(=O)CCc1ccccc1 | ? | 15µM* | -58% | 1%
CCOC(=O)c1c(S(=O)(=O)NCC(=O)Nc2ccc(C(C)=O)cc2)c(C)n(C)c1C | -5% | · | · | ·
Cc1sc(NCc2ccccc2)nc1-c1ccccc1 | -17% | · | 0% | ·
SMILES | VDR inh | PLK1 PBD inh | BRCA1 expr up | Tb PFK inh
CC(C)(C)c1ccc(COC(=O)Nc2ccc(F)cc2)cc1 | -25% | 3% | -26% | 2%
COc1cc(NS(=O)(=O)c2ccc(N/C=C\C(=O)c3ccc(C)cc3)cc2)nc(OC)n1 | -20% | 3.4µM* | 41% | ·
O=C(Cc1ccccc1)NC(NNc1ccccc1)(C(F)(F)F)C(F)(F)F | ? | 27µM* | -4% | 0%
COc1ccc(NC(=O)CSc2nnc(-c3cccnc3)o2)c(OC)c1 | ? | 21µM* | 1% | -4%
CN(C)c1ccc(N=Cc2ccco2)cc1 | 2µM* | -10% | 51% | -12%
CCOc1ccc2c(c1)c(=O)c(S(=O)(=O)c1ccc(CC)cc1)cn2Cc1cccc(Cl)c1 | 1% | · | · | ·
CCCCOC(=O)Nc1ccc(S(=O)(=O)Nc2nc(C)cc(C)n2)cc1 | 14% | -3% | -13% | 6%
O=C(CCc1ccccc1)Nc1nc2c(F)cc(F)cc2s1 | -13% | -3% | 10µM* | 0%
COCCCn1c(SCc2cccc(Cl)c2)nc2c(sc3ccccc32)c1=O | 0% | · | -12% | ·
COC(=O)N[C@H](C[N+](=O)[O-])c1cccc(C)c1 | -1% | · | · | ·
Cn1cccc1C(=O)NCCc1ccc(Cl)cc1 | -2% | -10% | 7.1µM* | 1%
CC(Nc1nc(Nc2ccc(F)cc2)nc(SCC(N)=O)n1)c1ccccc1 (stereo not given) | -29% | -8% | -37% | 3%
COc1ccccc1OCCC(=O)Nc1ccc2c(c1)OCO2 | 5% | -8% | 8% | 0%
c1ccc(CSc2n[nH]c(-c3ccco3)n2)cc1 | 12% | -10% | 11µM* | -4%
Cn1cc(S(=O)(=O)N2CCOCC2)cc1C(=O)Nc1cccc(C#N)c1 | 6% | · | -5% | ·
COc1ccc(C2/C=C\CN(CC3CCCCC3)C(Cc3ccccc3)C(=O)N2Cc2ccc(F)cc2)cc1 (stereo not given) | -21% | · | · | ·
O=c1c(Cl)c(Cl)cnn1Cc1nnc(-c2ccccc2Br)o1 | ? | ? | -90% | -2%
CCc1nnc(NC(=O)C23CC4CC(CC(C4)C2)C3)s1 | 12% | -19% | 11µM* | -1%
Cc1ccc(-c2nnc(Nc3cccc(O)c3)c3ccccc23)cc1S(=O)(=O)N1CCCCC1 | -1% | · | · | ·
CCCc1nnc(NC(=O)CCCN2C(=O)c3ccccc3C2=O)s1 | -2% | 27µM* | 5% | 0%
Cc1cccc(-c2noc(CN(C(=O)COc3ccc(C(C)C)cc3)C(C)C)n2)c1 | 0% | · | -21% | ·
CCc1ccc(C(=O)Cc2cc3cccc(OC)c3oc2=O)cc1 | -9% | -10% | 11µM* | 0%
CCn1c(COc2ccccc2)nc2ccccc21 | 7% | -1% | 102% | -3%
COc1ccc(CNC(=O)c2ccc(NC(=O)N3CCSc4ccccc43)cc2)cc1 | 6% | · | · | ·
COC(=O)c1c(NC(=O)c2cc3ccccc3c(=O)o2)sc2c1CCCC2 | 1% | · | -4% | ·
SMILES | VDR inh | PLK1 PBD inh | BRCA1 expr up | Tb PFK inh
Cc1ccc(OCC(=O)N2CCCCC2)c(Br)c1 | 8% | -1% | 11µM* | -1%
O=C(Nc1ccc2c(c1)OCO2)c1ccc2sc([C@@H]3O[C@H](CO)[C@H](O)[C@H](O)[C@H]3O)nc2c1 | · | -7% | 5% | ·
CC(OCCN1CCCC1)(c1ccc(F)cc1)c1ccc(F)cc1 | ? | 30µM* | -25% | -4%
CC/C(=C\c1ccc(N(C)C)cc1)c1ccncc1 | -21% | -12% | -38% | ·
CCCCN1C(=O)/C(=C/C=C2\SCCN2C)SC1=S | -5% | 49% | 7.1µM* | -6%
COc1ccc(CCN2C(=O)N(c3ccc(F)cc3)C(=O)C2CC(=O)Nc2ccc(OC)cc2)cc1 (stereo not given) | -5% | · | · | ·
Cc1cc(NC(=O)Nc2ccc3c(ccn3C)c2)sn1 | 2% | -6% | 10µM* | ·
